Tat transport – blocks Tat-dependent protein export in E. coli; E. coli MC4100 TorA-mCherry Tat export, fluorescence; inhibition, % at 10 µM; 340,000 tested, 0.036% active; AID 488895;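 active means mean replicate inhibition at least 50% and at least half of replicates individually reaching 50%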;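 further: exported cargo escapes ClpAP degradation while cytoplasmic cargo is degraded and loses fluorescence; 0% = median of neutral control wells and 100% = median of NaSCN control wells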
phage Ecoli inh – E. coli growth loss with phage present. growth absorbance. inhibition, % at 11.9 µM. 360,000 tested, 0.26% active; in the data active means inhibition above about 11%
E coli growth-1 – E. coli growth inhibition. OD600 absorbance (concentration not given with the values). 330,000 tested, 0.21% active. Escherichia coli growth, OD600, 23 h; stronger effect = lower value;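 active means OD600 absorbance below the run mean of sample wells minus 3.6 SD, in any replicate, cut at about 0.56 in these data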
AddAB inh – less growth of phage-infected E. coli with AddAB; AID 435030; inhibition, % at 11.9 µM; 330,000 tested, 0.29% active; E. coli expressing H. pylori AddAB, absorbance growth; in the data active means inhibition above about 12%;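 further: 0% = vehicle wells of infected cells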
E coli growth-2 – counter-screen for AddAB inhibitors: E. coli growth inhibition. E. coli V3065 growth, OD600 absorbance, 18 h. inhibition, % at 11.9 µM. 330,000 tested, 0.27% active;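 active means inhibition above the campaign's mean inhibition across all tested compounds plus 3 SD, cut at about 9.9% in these data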;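 further: uninfected addAB+ strain grown without phage in ampicillin broth; 0% = DMSO wells and 100% = ciprofloxacin 0.95 µg/ml wells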
AddAB confirm – growth loss of T4-infected E. coli expressing H. pylori AddAB, confirmed. shares compounds with AddAB inh. E. coli V3065 expressing H. pylori AddAB, T4 phage, OD; T4 phage with gene 2 nonsense mutations. inhibition, % at 11.9 µM. 880 tested, 64% active. AID 488942;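 active means mean inhibition above a set limit taken from the earlier primary screen, cut at about 13% in these data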;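 further: higher means less bacterial growth since AddAB block lets phage replicate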
RecBCD counter – reduces growth of phage-infected RecBCD+ E. coli, AddAB inhibitor counter-screen. shares compounds with AddAB inh. E. coli V66 + mutant T4 phage, OD growth. inhibition, % at 11.9 µM. 880 tested, 73% active. AID 488955;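 active means mean inhibition above the mean of solvent-only control wells plus 3 SD, cut at about 4% in these data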;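 further: optical density read after an 18 h incubation at 37 °C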
bact viab count – counter-screen for AddAB inhibitors: inhibitors of bacterial viability; inhibition, % at 11.9 µM; shares compounds with AddAB inh; absorbance (AddAB counterscreen); 880 tested, 35% active; in the data active means inhibition above about 25%
Numbers without * were called inactive; ? = inconclusive; nt = no result shown. Most compounds without a hit are left out; they make up all but 0.51% or so of the library.

SMILES	Tat transport	phage Ecoli inh	E coli growth-1	AddAB inh	E coli growth-2	AddAB confirm	RecBCD counter	bact viab count
Nc1nonc1C(=O)NCCN=Cc1cc(Cc2ccccc2)cc(Br)c1O	?	nt	0.59	18*	7	20*	8.8*	9
Cc1cc(NC(=O)c2cc(C)on2)no1	-15	1	0.72	-1	0	nt	nt	nt
Cc1ccc(S(=O)(=O)N/N=C\c2ccc([N+](=O)[O-])o2)cc1	-5	7	nt	18*	13*	102*	9.5*	54*
CCNC(=S)NN=Cc1cccs1	nt	nt	0.7	nt	nt	nt	nt	nt
Cc1c(OC(C)C(=O)N[C@H](C(=O)O)c2ccccc2)ccc2c3c(c(=O)oc12)CCCC3 (some centres undefined)	-1	2	0.74	3	-1	nt	nt	nt
CCCCCCn1cc(C(=O)OCC)c(=O)c2cc(F)c(F)cc21	5	2	0.7	3	1	nt	nt	nt
Cc1nc2ccccc2c(=O)n1NC(=O)C=Cc1ccccc1Cl	nt	nt	0.7	nt	nt	nt	nt	nt
Cc1cc(C(C)(C)CC(C)(C)C)ccc1OCCOCC[N+](C)(C)Cc1ccccc1	33	3	0.066*	-3	3	nt	nt	nt
O=C(NCCSc1c[nH]c2ccccc12)c1c(F)cccc1F	2	0	0.65	-1	1	nt	nt	nt
CCc1ccc(NC(=S)NCc2cccnc2)cc1	-9	7	0.61	14*	11*	6	6.7*	4
NC(N)=NN=Cc1ccccc1Cl	nt	nt	0.7	nt	nt	nt	nt	nt
COC(=O)c1ccc2c(c1O)C(=O)c1ccccc1C2=O	-2	0	0.69	0	-4	nt	nt	nt
O=C(/C=C/c1ccccc1Cl)c1ccccc(=O)c1O	-3	3	0.66	15*	9	8	8.3*	5
COc1c(N2CCNC(C)C2)c(F)cc2c(=O)c(C(=O)O)cn(C3CC3)c12 (centres undefined)	nt	nt	0.061*	100*	102*	101*	101*	103*
C[C@@]12C(=O)N(CCO)CC(=O)N1C(C=Cc1ccccc1)C1C(=O)N(c3ccccc3)C(=O)C12 (some centres undefined)	nt	nt	0.72	nt	nt	nt	nt	nt
O=[N+]([O-])c1ccc(SNc2ccccc2)c([N+](=O)[O-])c1	3	3	nt	nt	nt	nt	nt	nt
O=C(N/N=C\c1c(O)ccc2ccccc12)c1ccc(O)cc1	3	0	nt	6	-3	nt	nt	nt
COc1ccc2c(c1OC)C(=O)OC2C1c2c(cc3c(c2OC)OCO3)CCN1C (centres undefined)	8	3	0.69	-4	-3	nt	nt	nt
O=C(Nc1ccc2oc(-c3ccncc3)nc2c1)c1ccc([N+](=O)[O-])o1	0	3	0.6	18*	15*	89*	8.8*	24
CC1CCCC(=NNC(=O)c2ccncc2)C1 (centres undefined)	nt	nt	0.72	nt	nt	nt	nt	nt
CCn1cc(C(=O)NCc2cccc(F)c2)c(=O)c2cc(F)c(N3CCN(C(=O)c4ccco4)CC3)cc21	6	4	0.41*	95*	70*	98*	1	62*
Cc1occc1C(=O)N/N=C/c1c(O)ccc2ccccc12	2	10	nt	17*	14*	17*	16*	9
O=C(Nc1cccnc1)c1ccc(NS(=O)(=O)c2cccc([N+](=O)[O-])c2)cc1	-2	1	0.31*	-3	0	nt	nt	nt
O=C(CSc1ccc(-c2ccccn2)nn1)Nc1ccc(F)c(F)c1	17	8	0.69	14*	14*	7	9.7*	7
Cc1c(Cl)cccc1NC(=S)NCc1ccccc1Cl	20	5	0.69	18*	5	17*	23*	18
SMILES	Tat transport	phage Ecoli inh	E coli growth-1	AddAB inh	E coli growth-2	AddAB confirm	RecBCD counter	bact viab count
COC(=O)c1ccc(C(NC(=O)OCc2ccccc2)C(F)=CC(C)C(=O)NCc2ccc(OC)c(OC)c2)cc1 (centres undefined)	nt	nt	0.61	nt	nt	nt	nt	nt
COc1ccc(N2C(=O)C3CCCN3C2c2cccc(OC)c2OC)cc1 (centres undefined)	-13	1	0.69	14*	4	1	1	-2
Cc1ccnc2c1ccc1c(C)ccnc12	8	nt	0.28*	39*	37*	70*	25*	20
Cc1cccc(N2C(=O)CSC2=NNC(=O)c2ccc(Cl)cc2)c1C	nt	nt	0.62	nt	nt	nt	nt	nt
CC1CC=CC2C1C(=O)N(Cc1ccccc1)C2c1ccc(F)c(C=Cc2ccccc2)c1 (centres undefined)	nt	nt	0.74	nt	nt	nt	nt	nt
CCNc1c([N+](=O)[O-])c(=O)oc2ccccc12	4	5	0.61	13*	8	29*	2	3
CC(=O)N1c2ccccc2C2CCCCC21 (centres undefined)	nt	nt	0.63	nt	nt	nt	nt	nt
COc1cc(NC(=O)c2cc(C3CC3)on2)c(OC)cc1Cl	7	-1	0.76	98*	77*	-2	2	0
Cc1ccc(/C=C/C(=O)c2ccccc(=O)c2O)cc1C	5	4	0.69	13*	7	6	6.1*	5
CC(=O)Oc1cc(O)c2c(=O)c(OC(C)=O)c(-c3ccc(OC(C)=O)c(OC(C)=O)c3)oc2c1	14	nt	0.62	16*	9	14*	4.2*	9
CC(=O)N(/N=C/c1ccc([N+](=O)[O-])o1)c1nc2ccccc2c(=O)n1-c1ccccc1	6	6	nt	15*	11*	29*	3	13
CCCCOc1ccc(Cc2cnc(N)nc2N)cc1	-16	10	0.34*	14*	12*	13*	9.2*	7
CCn1c2c(c(=N)c3c1CCC3)CCCC2	nt	2	0.67	-2	2	nt	nt	nt
CC(C)(C)OC(=O)CC1CC=CCC(CC(=O)NCCO)C(=O)NC(c2ccccc2)COC1=O (centres undefined)	nt	nt	0.7	nt	nt	nt	nt	nt
C[C@H]1c2cccc(O)c2C(O)=C2C(=O)[C@]3(O)C(O)=C(C(N)=O)C(=O)[C@@H](N(C)C)[C@@H]3[C@@H](O)[C@@H]21	147*	nt	nt	98*	100*	101*	100*	101*
Oc1ccc(N=Nc2ccccc2-c2nn[nH]n2)c(O)c1	-3	7	0.6	14*	15*	8	6.7*	1
COc1ccc(C(C)=NNC(=O)CNC(=O)COc2ccccc2)c(OC)c1	nt	nt	0.62	nt	nt	nt	nt	nt
CCOc1ccc(NC(=O)Cn2cc(C(C)=O)c3ccccc32)cc1	-6	3	0.73	1	-2	nt	nt	nt
CC(C)(C)OC(=O)N1CCCC1C(=O)N1CCC(C(=O)O)CC1 (centres undefined)	nt	nt	0.72	nt	nt	nt	nt	nt
Cc1nnc(NC(=O)CSc2ccc(-c3cccnc3)nn2)s1	-4	4	0.66	1	1	nt	nt	nt
O=C1c2c(O)ccc(O)c2C(=O)c2c(NCCNCCO)ccc(NCCNCCO)c21	11	-1	0.76	31*	32*	52*	-3	51*
